Here are results for 51 molecules from PubChem BioAssay AID624296 (National Center for Advancing Translational Sciences (NCATS), 2012).

Screen size: about 350,000 compounds; about 9,900 (2.8%) were called active. Roughly 15% stayed inconclusive and do not appear here. What follows is part of a selection rich in actives, with near analogues and random picks from the rest. Values without a mark were called inactive. Calls come from the whole dose curve; as a rule, active = well fitted activation curve with a large enough effect; inconclusive = small, poorly fitted or top-dose-only effect; inactive = no such curve, though single readings can be large or run the other way.
Potency is the fitted concentration of half-maximal effect.

This experiment in a line: A quantitative high throughput screen for small molecules that induce DNA re-replication in MCF 10a normal breast cells. For activity, positive = re-replication: % of control where 0% means no effect. Note: nearly all actives have a fitted effect of over 50% in size. The settings on record: MCF 10A DNA re-replication, Hoechst nuclear intensity, 48 h; series mostly up to 46.1 µM; activity, positive = re-replication: at the top concentration.
As for `CCOC(=O)c1cnc(-n2nc(C)cc2C)nc1Nc1cccc(C(C)=O)c1`, the “activity, positive = re-replication” value is 0.919%.

As to `c1ccc(-n2nnnc2-c2cccnc2)cc1`, the “activity, positive = re-replication” value was -5.22%.

Consider `CCn1c(=O)cc(SCC(=O)NCCC2=CCCCC2)c2ccccc21`, for which the “activity, positive = re-replication” value is 1.51%.

On to `COc1ccc(CC(=O)NCC(=O)N/N=C/c2cc(Br)ccc2OC)cc1`, for which the “activity, positive = re-replication” value is 11%.

Turning to `O=C(COc1ccccc1F)NNC(=O)c1cc(Br)ccc1Cl`, the “activity, positive = re-replication” value was -8.12%.

As for `COc1ccc(NC(=O)CNC(=O)Cc2ccccc2)cc1OC`, the “activity, positive = re-replication” value was 2.51%.

`Nc1ccc2c(c1)C(=Cc1cccnc1)c1ccccc1-2`: the “activity, positive = re-replication” value was 7.21%.

As to `COc1ccc(CCNC(=O)c2ccc(NC(=O)CC3SC(N4CCCCC4)=NC3=O)cc2)cc1OC` (stereo unspecified), the “activity, positive = re-replication” value was -0.0243%.

In the case of `C[C@H](O)[C@@H]1C(=O)N2CCc3ccc(N4CCOCC4)cc3[C@@H]2C[C@@H]1N(C)C(=O)C(C)(C)C`, the “activity, positive = re-replication” value is -15.5%.

Turning to `COc1ccc(Cc2nnc(N/N=C/c3ccccc3O)[nH]c2=O)cc1OC`, the Potency is 10.3 µM (active).

As for `Cc1cc(CO)nn1-c1ccc([N+](=O)[O-])cc1`, the “activity, positive = re-replication” value is -1.81%.

`CC(C)CCSc1ncnc2c1oc1nc3c(cc12)COC(C)(C)C3`: the Potency is 5.8 µM (active).

`CN(Cc1ccc(F)cc1)C(=O)CN1C(=O)c2ccccc2S1(=O)=O`: the “activity, positive = re-replication” value was -0.62%.

As to `COc1ccc2c(c1)C(SCC(=O)NCc1ccccc1)CC(C)(C)O2` (stereo unspecified), the “activity, positive = re-replication” value was -3.92%.

As to `COc1ccccc1S(=O)(=O)NCc1ccc(C(=O)N(C)Cc2ccc(F)cc2)cc1`, the “activity, positive = re-replication” value is -3.7%.

For the molecule `CCN(CC)S(=O)(=O)c1ccc(N2CCOCC2)c(NC(=O)C(C)Oc2ccc(F)cc2)c1` (stereo unspecified), the “activity, positive = re-replication” value was 0.635%.

Consider `Cc1c(NC(=O)C(C)OC(=O)c2ccccc2O)c(=O)n(-c2ccccc2)n1C` (stereo unspecified), for which the “activity, positive = re-replication” value was -8.76%.

`O=C(c1cccnc1)N(Cc1ccccc1)C(=O)c1cccnc1`: the “activity, positive = re-replication” value is -18.6%.

As for `O=C(c1nnc(-c2ccc(Cl)cc2)o1)C1CCCC1`, the “activity, positive = re-replication” value was 0.097%.

On to `Cc1cccc(Nc2nnc(SCC(=O)c3c(N)n(C4CC4)c(=O)[nH]c3=O)s2)c1C`, for which the “activity, positive = re-replication” value is 3.57%.

As to `COc1cc(OC)c(C(=O)NNC(=O)c2ccccc2-n2cccc2)cc1OC`, the “activity, positive = re-replication” value is 4.63%.

In the case of `O=C(c1ccc(Cl)cc1)c1ccc(OCC(O)CN2CCCCC2)cc1` (stereo unspecified), the Potency is 5.01 µM (active).

On to `C/C(=N\NC(=O)c1cccnc1)c1ccc(-c2ccccc2)cc1`, for which the “activity, positive = re-replication” value was -18.5%.

Regarding `O=C(c1cnccn1)N1CCN(S(=O)(=O)c2cccc(Cl)c2)CC1`, the “activity, positive = re-replication” value is -0.0694%.

With `CCCOc1ccc(C(=O)C(CCC(CNCC)C(=O)c2ccc(OCCC)cc2)CNCC)cc1` (stereo unspecified), the Potency was 25.9 µM (active).

For the molecule `CCN(CC(=O)Nc1cc(Cl)ccc1C)C(=O)CSCc1ccccc1`, the “activity, positive = re-replication” value was 11.4%.

Regarding `CC1CCCCC1NC(=O)COC(=O)Cc1ccc(Cl)cc1` (stereo unspecified), the “activity, positive = re-replication” value was -4.72%.

For `O=C(COC(=O)/C=C/c1ccc2c(c1)OCO2)NC1CCS(=O)(=O)C1` (stereo unspecified), the “activity, positive = re-replication” value is -8.83%.

On to `C[C@@H](NC(=O)OC(C)(C)C)c1nnc(S(=O)(=O)Cc2ccccc2)o1`, for which the Potency is 18.4 µM (active).

As to `COc1ccc(NC(=O)Nc2cccc3cccnc23)cc1`, the “activity, positive = re-replication” value is 0.777%.

Take `COc1ccc(C(=O)CSc2nc(C)cc(C)n2)cc1[N+](=O)[O-]`: the “activity, positive = re-replication” value was 19.8%.

Regarding `O=S1(=O)CCOC[C@H](Cc2ccccc2)N1Cc1ccccc1Br`, the “activity, positive = re-replication” value was 12%.

`O=C(NCCCN1CCOCC1)c1ccc2c(c1)N(Cc1cccc(F)c1)C(=O)c1ccccc1S2`: the “activity, positive = re-replication” value is -2.53%.

As to `CSc1ccc(/C=N\NC(=O)COc2ccc(Cl)cc2Br)cc1`, the Potency is 13 µM (active).

Turning to `COc1ccc(/C=C/C(=O)Nc2c(C)nn(C)c2C)cc1COc1ccc(Br)cc1`, the Potency was 4.61 µM (active).

As to `C(=N/Nc1cc(N2CCOCC2)nc(N2CCOCC2)n1)/c1ccccc1`, the Potency was 23.1 µM (active).

Take `CC(=O)c1ccc(Oc2cc(C)nc(-n3nc(C)cc3C)n2)cc1`: the Potency is 4.11 µM (active).

On to `CN(CC(=O)NCCc1ccc(S(N)(=O)=O)cc1)CC(=O)Nc1ccc(Cl)cc1`, for which the “activity, positive = re-replication” value is 13.7%.

With `O=C(Nc1ccc(Br)cn1)c1ccc([N+](=O)[O-])cc1Cl`, the “activity, positive = re-replication” value is -1.49%.

`Cc1nc2c(C(=O)NCc3ccc4c(c3)OCO4)c[nH]n2c(=O)c1Cc1ccccc1F`: the Potency was 7.31 µM (active).

In the case of `Cc1cccc(NC(=O)c2cccnc2Cl)n1`, the “activity, positive = re-replication” value was -3.66%.

Regarding `CN(c1ccccc1)S(=O)(=O)c1ccc(Cl)c(C(=O)OCC(=O)NCc2ccco2)c1`, the “activity, positive = re-replication” value was 1.68%.

For `COc1cccc(-n2c(SCC(=O)NC3CCS(=O)(=O)C3)nc3ccccc3c2=O)c1` (stereo unspecified), the “activity, positive = re-replication” value is -0.959%.

For `O=C1CC(C(=O)O)NC(=S)N1` (stereo unspecified), the “activity, positive = re-replication” value was -28.6%.

As to `O=C(NCCCN1CCOCC1)c1cn(-c2ccccc2)nc1-c1ccc(F)cc1`, the “activity, positive = re-replication” value is 10.2%.

As to `CCOC(=O)C(C)n1cnc2c(nnn2-c2cccc(OC)c2)c1=O` (stereo unspecified), the “activity, positive = re-replication” value was -1.31%.

Turning to `COC(=O)c1cc(C)sc1NC(=O)CC1Nc2ccccc2NC1=O` (stereo unspecified), the “activity, positive = re-replication” value is 26.2%.

For the molecule `COc1cc(/C=N/O)ccc1OCc1ccc([N+](=O)[O-])cc1`, the “activity, positive = re-replication” value is 10.9%.

As to `O=C(N/N=C\c1cccnc1)c1cc(-c2ccccc2)nc2c(Cl)cccc12`, the Potency is 7.31 µM (active).

For the molecule `FC(F)(F)c1cc(-c2cccs2)nc(NCc2ccco2)n1`, the “activity, positive = re-replication” value was 13.3%.

`Cc1cccc(C(=O)NCC(=O)OCC(=O)N2CC3(C)CC2CC(C)(C)C3)c1` (stereo unspecified): the “activity, positive = re-replication” value was 7.03%.
